Compound in this assay: Nc1nc2c(ncn2[C@@H]2O[C@H](COP(=O)(O)OP(=O)(O)OP(=O)(O)O)[C@@H](O)[C@H]2O)c(=O)[nH]1 [guanosine triphosphate]
As to the kind of experiment: NP40-soluble protein abundance relative to vehicle (solubility fold change) (ratio); higher = more soluble protein in presence of GTP. An outline of the steps:
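Crude Jurkat lysate, prepared by Dounce homogenisation, was exposed to eight concentrations from 0.1 to 10 mM for 10 min at room temperature and then 3 min at 37 °C. Solubilisation used 0.8% NP40 with benzonase for 60 min at 4 °C, followed by ultracentrifugation and TMT labelling of the supernatant for LC-MS/MS. After vsn normalisation of intensities, each value is the fold change against the detergent-processed vehicle within each replicate, across three independent experiments.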

These results are taken from the supplement of paper PMC6411743.

± gives the standard deviation of the averaged measurements. Targets with the largest changes are over-represented here; the source holds about 5,400 in all.

Chain of UniProt Q9Y2X3 (Q9Y2X3 whole entry): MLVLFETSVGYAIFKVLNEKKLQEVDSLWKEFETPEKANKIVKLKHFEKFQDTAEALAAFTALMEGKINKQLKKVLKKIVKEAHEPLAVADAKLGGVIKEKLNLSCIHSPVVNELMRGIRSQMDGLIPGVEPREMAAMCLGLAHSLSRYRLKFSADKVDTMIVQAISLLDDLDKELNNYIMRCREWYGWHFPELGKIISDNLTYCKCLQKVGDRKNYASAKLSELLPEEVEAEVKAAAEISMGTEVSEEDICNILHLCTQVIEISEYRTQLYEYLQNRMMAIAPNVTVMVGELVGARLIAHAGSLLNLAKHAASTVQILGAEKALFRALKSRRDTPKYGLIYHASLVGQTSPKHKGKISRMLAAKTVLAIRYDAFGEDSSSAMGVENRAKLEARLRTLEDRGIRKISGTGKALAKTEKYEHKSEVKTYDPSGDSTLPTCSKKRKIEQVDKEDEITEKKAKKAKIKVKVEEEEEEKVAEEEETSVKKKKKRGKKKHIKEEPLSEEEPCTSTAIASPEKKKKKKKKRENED
Chain of UniProt Q9Y4W6 (Q9Y4W6 whole entry): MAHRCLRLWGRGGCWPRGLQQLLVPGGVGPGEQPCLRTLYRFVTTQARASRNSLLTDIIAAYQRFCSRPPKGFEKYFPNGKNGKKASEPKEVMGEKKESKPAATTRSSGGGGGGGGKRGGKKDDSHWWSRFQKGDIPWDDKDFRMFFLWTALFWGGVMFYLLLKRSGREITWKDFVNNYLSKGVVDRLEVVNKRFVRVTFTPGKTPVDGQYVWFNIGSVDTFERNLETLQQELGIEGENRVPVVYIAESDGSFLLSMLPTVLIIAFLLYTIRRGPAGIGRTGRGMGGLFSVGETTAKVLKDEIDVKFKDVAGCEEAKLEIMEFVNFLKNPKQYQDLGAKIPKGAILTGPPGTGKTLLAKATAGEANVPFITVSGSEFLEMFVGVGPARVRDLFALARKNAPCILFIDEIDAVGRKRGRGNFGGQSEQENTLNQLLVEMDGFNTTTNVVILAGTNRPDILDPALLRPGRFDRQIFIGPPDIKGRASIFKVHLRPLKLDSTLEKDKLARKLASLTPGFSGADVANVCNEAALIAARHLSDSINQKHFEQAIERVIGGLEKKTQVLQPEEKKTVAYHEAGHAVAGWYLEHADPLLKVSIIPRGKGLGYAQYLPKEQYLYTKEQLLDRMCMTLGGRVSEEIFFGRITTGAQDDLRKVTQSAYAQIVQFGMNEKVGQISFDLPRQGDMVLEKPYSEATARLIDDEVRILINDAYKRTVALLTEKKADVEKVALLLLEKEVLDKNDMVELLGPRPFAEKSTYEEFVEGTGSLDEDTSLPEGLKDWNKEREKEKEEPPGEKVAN
Chain of UniProt Q9Y266 (Q9Y266 whole entry): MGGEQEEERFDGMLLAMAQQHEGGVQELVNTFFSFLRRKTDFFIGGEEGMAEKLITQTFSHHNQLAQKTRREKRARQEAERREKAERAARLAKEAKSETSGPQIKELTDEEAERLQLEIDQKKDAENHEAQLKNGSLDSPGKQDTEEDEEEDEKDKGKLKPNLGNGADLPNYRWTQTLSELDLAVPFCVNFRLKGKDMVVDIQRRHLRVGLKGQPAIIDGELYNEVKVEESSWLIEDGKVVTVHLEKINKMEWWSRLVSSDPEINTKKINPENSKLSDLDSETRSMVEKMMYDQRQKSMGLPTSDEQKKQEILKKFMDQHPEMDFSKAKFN
Chain of UniProt Q9NQS7 (Q9NQS7 whole entry): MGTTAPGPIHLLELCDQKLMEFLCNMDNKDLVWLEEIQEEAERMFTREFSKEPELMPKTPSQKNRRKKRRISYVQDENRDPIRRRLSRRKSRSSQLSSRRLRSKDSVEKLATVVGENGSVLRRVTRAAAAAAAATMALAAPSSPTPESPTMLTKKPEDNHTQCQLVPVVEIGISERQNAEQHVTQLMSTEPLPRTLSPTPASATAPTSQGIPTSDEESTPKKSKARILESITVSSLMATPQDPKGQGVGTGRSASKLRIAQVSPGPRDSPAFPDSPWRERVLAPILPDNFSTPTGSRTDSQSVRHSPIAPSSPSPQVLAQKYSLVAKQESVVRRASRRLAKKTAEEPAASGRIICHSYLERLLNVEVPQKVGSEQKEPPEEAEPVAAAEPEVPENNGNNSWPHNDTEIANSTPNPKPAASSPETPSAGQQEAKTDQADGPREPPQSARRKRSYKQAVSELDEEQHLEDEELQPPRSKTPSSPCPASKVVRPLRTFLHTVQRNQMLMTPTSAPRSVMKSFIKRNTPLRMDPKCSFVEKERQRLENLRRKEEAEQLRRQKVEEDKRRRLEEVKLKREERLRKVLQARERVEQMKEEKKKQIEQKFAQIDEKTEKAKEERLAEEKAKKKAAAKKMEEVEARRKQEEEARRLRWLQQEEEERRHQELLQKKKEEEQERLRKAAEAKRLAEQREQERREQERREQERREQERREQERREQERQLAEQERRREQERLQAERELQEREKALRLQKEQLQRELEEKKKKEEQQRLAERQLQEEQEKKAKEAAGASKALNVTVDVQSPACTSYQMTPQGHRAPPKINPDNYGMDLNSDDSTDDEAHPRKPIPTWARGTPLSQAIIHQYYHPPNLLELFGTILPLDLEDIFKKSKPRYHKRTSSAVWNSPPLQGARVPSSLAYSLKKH
Chain of UniProt Q92917 (Q92917 whole entry): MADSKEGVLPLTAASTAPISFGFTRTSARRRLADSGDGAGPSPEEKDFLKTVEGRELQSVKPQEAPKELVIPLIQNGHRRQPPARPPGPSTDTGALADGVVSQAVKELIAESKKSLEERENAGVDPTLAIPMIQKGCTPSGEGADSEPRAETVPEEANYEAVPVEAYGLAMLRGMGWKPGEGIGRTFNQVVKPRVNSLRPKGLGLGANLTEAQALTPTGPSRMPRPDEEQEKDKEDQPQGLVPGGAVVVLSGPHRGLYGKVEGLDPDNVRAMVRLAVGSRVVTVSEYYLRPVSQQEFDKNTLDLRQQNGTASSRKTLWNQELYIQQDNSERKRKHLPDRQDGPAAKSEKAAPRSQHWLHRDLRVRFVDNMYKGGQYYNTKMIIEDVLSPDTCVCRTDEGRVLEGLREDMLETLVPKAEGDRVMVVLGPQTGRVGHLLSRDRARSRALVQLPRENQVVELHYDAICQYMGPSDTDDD
Chain of UniProt Q9Y217 (Q9Y217 whole entry): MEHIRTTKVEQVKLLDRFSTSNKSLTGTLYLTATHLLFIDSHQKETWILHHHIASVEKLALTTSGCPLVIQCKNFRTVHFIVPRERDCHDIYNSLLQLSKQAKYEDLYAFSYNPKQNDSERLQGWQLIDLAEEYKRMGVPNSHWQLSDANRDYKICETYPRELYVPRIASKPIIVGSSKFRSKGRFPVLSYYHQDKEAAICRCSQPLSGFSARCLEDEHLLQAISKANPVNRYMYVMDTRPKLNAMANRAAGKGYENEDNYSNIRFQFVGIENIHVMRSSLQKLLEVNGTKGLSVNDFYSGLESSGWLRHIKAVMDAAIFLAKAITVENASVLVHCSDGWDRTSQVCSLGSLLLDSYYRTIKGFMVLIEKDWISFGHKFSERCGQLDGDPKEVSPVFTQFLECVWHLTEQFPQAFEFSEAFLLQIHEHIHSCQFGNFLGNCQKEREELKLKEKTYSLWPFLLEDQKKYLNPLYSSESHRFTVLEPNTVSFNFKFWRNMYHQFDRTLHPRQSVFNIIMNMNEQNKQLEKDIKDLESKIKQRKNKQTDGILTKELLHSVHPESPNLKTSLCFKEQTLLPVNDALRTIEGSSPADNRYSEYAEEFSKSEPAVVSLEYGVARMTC
Chain of UniProt Q9NYL9 (Q9NYL9 whole entry): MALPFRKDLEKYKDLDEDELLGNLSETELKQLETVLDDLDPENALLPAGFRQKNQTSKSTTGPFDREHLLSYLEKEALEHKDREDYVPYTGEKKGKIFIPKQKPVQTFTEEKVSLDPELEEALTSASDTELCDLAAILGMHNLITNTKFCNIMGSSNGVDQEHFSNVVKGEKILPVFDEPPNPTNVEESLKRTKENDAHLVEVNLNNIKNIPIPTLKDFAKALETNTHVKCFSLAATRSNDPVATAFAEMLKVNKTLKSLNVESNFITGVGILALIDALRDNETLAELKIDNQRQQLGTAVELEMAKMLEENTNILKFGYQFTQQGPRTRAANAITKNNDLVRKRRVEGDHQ
Chain of UniProt Q9H6E4 (Q9H6E4 whole entry): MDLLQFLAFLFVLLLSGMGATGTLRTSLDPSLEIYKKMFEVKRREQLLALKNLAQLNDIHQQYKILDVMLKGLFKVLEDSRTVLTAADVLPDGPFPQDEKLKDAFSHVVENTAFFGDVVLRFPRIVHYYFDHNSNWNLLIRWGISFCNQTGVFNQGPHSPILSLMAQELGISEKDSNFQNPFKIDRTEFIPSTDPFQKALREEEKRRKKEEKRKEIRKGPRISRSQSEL
Chain of UniProt Q9Y5J1 (Q9Y5J1 whole entry): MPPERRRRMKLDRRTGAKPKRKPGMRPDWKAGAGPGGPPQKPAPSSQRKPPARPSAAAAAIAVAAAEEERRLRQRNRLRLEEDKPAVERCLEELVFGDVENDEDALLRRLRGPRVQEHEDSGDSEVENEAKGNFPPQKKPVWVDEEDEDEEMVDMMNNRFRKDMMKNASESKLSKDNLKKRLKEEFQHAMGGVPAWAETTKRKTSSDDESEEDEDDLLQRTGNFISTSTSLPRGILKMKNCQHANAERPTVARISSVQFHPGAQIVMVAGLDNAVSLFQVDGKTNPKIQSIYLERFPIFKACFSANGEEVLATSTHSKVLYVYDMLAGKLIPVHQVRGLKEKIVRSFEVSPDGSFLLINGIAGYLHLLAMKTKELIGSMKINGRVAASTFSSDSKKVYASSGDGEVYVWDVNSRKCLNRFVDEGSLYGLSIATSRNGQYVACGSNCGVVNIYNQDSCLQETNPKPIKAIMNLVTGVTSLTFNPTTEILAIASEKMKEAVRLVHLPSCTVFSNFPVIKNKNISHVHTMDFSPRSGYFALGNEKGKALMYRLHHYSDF

Take TMOD3 (UniProt Q9NYL9): the NP40-soluble protein abundance reads like this: (concentration: 0.1mM) 0.878 ± 0.033; (concentration: 0.5mM) 0.855 ± 0.044; (concentration: 1mM) 1.03 ± 0.039; (concentration: 2mM) 1.01 ± 0.029; (concentration: 4mM) 1.02 ± 0.019; (concentration: 6mM) 1.02 ± 0.026. Moreover, the NP40-soluble protein abundance runs as follows: (concentration: 8mM) 1 ± 0.048; (concentration: 10mM) 1.08 ± 0.04.

CCDC134 (UniProt Q9H6E4): the NP40-soluble protein abundance reads like this: (concentration: 0.1mM) 0.934 ± 0.071; (concentration: 0.5mM) 0.893 ± 0.1; (concentration: 1mM) 0.944 ± 0.089; (concentration: 2mM) 0.911 ± 0.087; (concentration: 4mM) 0.905 ± 0.077; (concentration: 6mM) 0.881 ± 0.084. In addition, the NP40-soluble protein abundance was 0.869 ± 0.1 (concentration: 8mM) and 0.86 ± 0.091 (concentration: 10mM).

Consider NUDC (UniProt Q9Y266), for which the NP40-soluble protein abundance runs as follows: (concentration: 0.1mM) 0.924 ± 0.044; (concentration: 0.5mM) 0.938 ± 0.06; (concentration: 1mM) 0.931 ± 0.058; (concentration: 2mM) 0.88 ± 0.077; (concentration: 4mM) 0.852 ± 0.063; (concentration: 6mM) 0.893 ± 0.076. Moreover, the NP40-soluble protein abundance (concentration: 8mM) amounted to 0.885 ± 0.056 and the NP40-soluble protein abundance (concentration: 10mM) amounted to 0.872 ± 0.069.

Consider SAMM50 (UniProt Q9Y512), for which the NP40-soluble protein abundance runs as follows: (concentration: 0.1mM) 1.13 ± 0.15; (concentration: 0.5mM) 1.18 ± 0.19; (concentration: 1mM) 0.999 ± 0.1; (concentration: 2mM) 1.13 ± 0.29; (concentration: 4mM) 1.11 ± 0.19; (concentration: 6mM) 1.1 ± 0.22. The NP40-soluble protein abundance runs as follows: (concentration: 8mM) 0.985 ± 0.098; (concentration: 10mM) 0.949 ± 0.17.

As to UniProt Q9NQS7|Q9NQS7-2, the NP40-soluble protein abundance (concentration: 0.1mM) came to 1.16 ± 0.11; the NP40-soluble protein abundance (concentration: 0.5mM) turned out to be 1.2 ± 0.24; the NP40-soluble protein abundance (concentration: 1mM) was 1.31 ± 0.089; the NP40-soluble protein abundance (concentration: 2mM) was found to be 1.28 ± 0.14; the NP40-soluble protein abundance (concentration: 4mM) is 1.49 ± 0.21; the NP40-soluble protein abundance (concentration: 6mM) was 1.6 ± 0.17. Also, the NP40-soluble protein abundance is, setting by setting: (concentration: 8mM) 1.72 ± 0.11; (concentration: 10mM) 1.97 ± 0.29.

As to UTP18 (UniProt Q9Y5J1), the NP40-soluble protein abundance (concentration: 0.1mM) came to 1.06 ± 0.091; the NP40-soluble protein abundance (concentration: 0.5mM) came out at 1.16 ± 0.12; the NP40-soluble protein abundance (concentration: 1mM) worked out at 1.13 ± 0.091; the NP40-soluble protein abundance (concentration: 2mM) amounted to 1.24 ± 0.091; the NP40-soluble protein abundance (concentration: 4mM) was determined as 1.37 ± 0.11; the NP40-soluble protein abundance (concentration: 6mM) was determined as 1.3 ± 0.044. The NP40-soluble protein abundance amounted to 1.37 ± 0.17 (concentration: 8mM) and 1.57 ± 0.17 (concentration: 10mM).

Turning to GPKOW (UniProt Q92917), the NP40-soluble protein abundance by setting is: (concentration: 0.1mM) 0.974 ± 0.07; (concentration: 0.5mM) 0.995 ± 0.067; (concentration: 1mM) 1.02 ± 0.077; (concentration: 2mM) 0.975 ± 0.086; (concentration: 4mM) 0.968 ± 0.071; (concentration: 6mM) 0.99 ± 0.059. The NP40-soluble protein abundance reads like this: (concentration: 8mM) 0.998 ± 0.057; (concentration: 10mM) 1.01 ± 0.088.

Regarding UniProt Q9H8Y8|Q9H8Y8-3, the NP40-soluble protein abundance by setting is: (concentration: 0.1mM) 0.893 ± 0.088; (concentration: 0.5mM) 0.934 ± 0.09; (concentration: 1mM) 0.911 ± 0.095; (concentration: 2mM) 0.873 ± 0.087; (concentration: 4mM) 0.836 ± 0.091; (concentration: 6mM) 0.858 ± 0.059. Also, the NP40-soluble protein abundance by setting is: (concentration: 8mM) 0.884 ± 0.091; (concentration: 10mM) 0.892 ± 0.12.

Take AFG3L2 (UniProt Q9Y4W6): the NP40-soluble protein abundance came to 0.998 ± 0.016 (concentration: 0.1mM); 0.996 ± 0.016 (concentration: 0.5mM); 0.946 ± 0.024 (concentration: 1mM); 0.969 ± 0.022 (concentration: 2mM); 0.977 ± 0.022 (concentration: 4mM); 0.987 ± 0.04 (concentration: 6mM). Also, the NP40-soluble protein abundance (concentration: 8mM) was 0.988 ± 0.02 and the NP40-soluble protein abundance (concentration: 10mM) turned out to be 0.938 ± 0.014.

Consider UniProt Q9C0B5|Q9C0B5-2, for which the NP40-soluble protein abundance worked out at 1.02 ± 0.049 (concentration: 0.1mM); 0.949 ± 0.024 (concentration: 0.5mM); 0.96 ± 0.018 (concentration: 1mM); 0.938 ± 0.012 (concentration: 2mM); 0.903 ± 0.018 (concentration: 4mM); 0.909 ± 0.019 (concentration: 6mM). Moreover, the NP40-soluble protein abundance reads like this: (concentration: 8mM) 1.02 ± 0.03; (concentration: 10mM) 0.997 ± 0.029.

Regarding MTMR6 (UniProt Q9Y217), the NP40-soluble protein abundance is, setting by setting: (concentration: 0.1mM) 1.068 ± 0.0063; (concentration: 0.5mM) 1.02 ± 0.027; (concentration: 1mM) 0.967 ± 0.016; (concentration: 2mM) 0.969 ± 0.01; (concentration: 4mM) 0.93 ± 0.031; (concentration: 6mM) 0.907 ± 0.0098. The NP40-soluble protein abundance runs as follows: (concentration: 8mM) 0.947 ± 0.034; (concentration: 10mM) 0.913 ± 0.042.

As for UniProt Q9BVI0|A0A0A0MT13|Q5JWZ0|Q5JXL1, the NP40-soluble protein abundance reads like this: (concentration: 0.1mM) 1.11 ± 0.068; (concentration: 0.5mM) 1.07 ± 0.12; (concentration: 1mM) 1.19 ± 0.078; (concentration: 2mM) 1.27 ± 0.057; (concentration: 4mM) 1.52 ± 0.056; (concentration: 6mM) 1.553 ± 0.012. The NP40-soluble protein abundance (concentration: 8mM) was 1.77 ± 0.08 and the NP40-soluble protein abundance (concentration: 10mM) came out at 1.71 ± 0.071.

Turning to ULBP2 (UniProt Q9BZM5), the NP40-soluble protein abundance turned out to be 0.893 ± 0.085 (concentration: 0.1mM); 0.86 ± 0.1 (concentration: 0.5mM); 0.918 ± 0.073 (concentration: 1mM); 0.884 ± 0.1 (concentration: 2mM); 0.907 ± 0.098 (concentration: 4mM); 0.89 ± 0.043 (concentration: 6mM). The NP40-soluble protein abundance (concentration: 8mM) worked out at 0.916 ± 0.1 and the NP40-soluble protein abundance (concentration: 10mM) is 0.925 ± 0.088.

Regarding NOP58 (UniProt Q9Y2X3), the NP40-soluble protein abundance runs as follows: (concentration: 0.1mM) 1.01 ± 0.049; (concentration: 0.5mM) 1.02 ± 0.019; (concentration: 1mM) 1.07 ± 0.075; (concentration: 2mM) 1.19 ± 0.044; (concentration: 4mM) 1.4 ± 0.066; (concentration: 6mM) 1.58 ± 0.13. Moreover, the NP40-soluble protein abundance worked out at 1.77 ± 0.11 (concentration: 8mM) and 2.07 ± 0.16 (concentration: 10mM).
